Laboratory results reported in PubChem BioAssay AID527 (NMMLSC, 2006).
Hit rate of the full screen: of about 24,000 compounds, about 65 (0.3%) were called active.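 Rule for the calls: active = share of bacteria positive for the green fluorescent reporter and its mean brightness both inhibited by 50% or more; inactive = the rest, inconclusive results apart.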 The sample as a whole holds a higher share of actives than the screen did.

Experiment: S. aureus quorum sensing inhibitors, primary screen, RNAIII-GFP reporter, flow cytometry (AID 527);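 note: 0% = AIP-stimulated control and 100% = unstimulated bacteria without AIP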
Details: S. aureus RN6390 RNAIII-GFP reporter, AIP-induced, flow cytometry 3 h, at 2 µM, stronger effect = higher value
[1] = measured here: inhibition of GFP MFI

CCOC(=O)Cn1c(=O)oc2cc(S(=O)(=O)N(C)Cc3ccco3)ccc21
inhibition: -6.4% (inactive) | inhibition [1]: -10.2%

CSC1=NCCN1C(=O)c1ccc(S(=O)(=O)N2CCOCC2)cc1
inhibition: -5.9% (inactive) | inhibition [1]: -16.9%

COc1ccccc1C(=O)N1CCN=C1SCc1cccnc1
inhibition: -1.3% (inactive) | inhibition [1]: -5.4%

O=C(CN1C(=O)CSc2ncccc21)N1CCOCC1
inhibition: -5.1% (inactive) | inhibition [1]: -14.2%

CCN(CC)CCNC(=O)Cn1cnc2sc(C)c(S(=O)(=O)N3CCOCC3)c2c1=O
inhibition: -4.4% (inactive) | inhibition [1]: -7.2%

Cc1ccccc1CN1CCN(C(=O)c2cccc(F)c2)CC1
inhibition: -0.2% (inactive) | inhibition [1]: -10.6%

CC1CCC(NS(=O)(=O)c2ccc3c(c2)n(C)c(=O)c(=O)n3C)CC1 (stereo not drawn)
inhibition: -0.4% (inactive) | inhibition [1]: 12.3%

Cc1cccc(C2c3c(n(C)c(=O)n(C)c3=O)N=C3c4ccccc4C(=O)C32)c1 (stereo not drawn)
inhibition: 1.5% (inactive) | inhibition [1]: 20.3%

O=C(CC(NS(=O)(=O)c1ccc(Cl)cc1)c1ccco1)NC1CCCC1 (stereo not drawn)
inhibition: 7.7% (inactive) | inhibition [1]: 13.1%

CC(C)(C)c1ccc(C(=O)NCCC(=O)NCc2ccco2)cc1
inhibition: -2.6% (inactive) | inhibition [1]: 1.1%

O=C(NCc1ccco1)C1CCCN(S(=O)(=O)c2cnc[nH]2)C1 (stereo not drawn)
inhibition: 3.6% (inactive) | inhibition [1]: 9.1%

CC1CCCCN1S(=O)(=O)c1ccc(C(=O)Nc2nnc(-c3cccs3)o2)cc1 (stereo not drawn)
inhibition: 65.9% (active) | inhibition [1]: 62.3%

O=C(CN1CCN(C(=O)c2ccco2)CC1)Nc1ccc2c(c1)OCO2
inhibition: 0.1% (inactive) | inhibition [1]: 18.6%

COC(=O)Cn1c(=NC(=O)CSCC(=O)Nc2cc(C)on2)sc2ccccc21
inhibition: 0.4% (inactive) | inhibition [1]: 4.6%

CCCCC(=O)Nc1cc(C)c2c(=O)oc3ccccc3c2n1
inhibition: 43.3% (inactive) | inhibition [1]: 69.9%

Cc1nc2nc[nH]n2c(=O)c1NC(=O)c1cccc(OCC(C)C)c1
inhibition: -5.4% (inactive) | inhibition [1]: -8.1%

Cn1c(=O)[nH]c(=O)c2c1nc(NCCCn1ccnc1)n2Cc1cccc(Br)c1
inhibition: -0.5% (inactive) | inhibition [1]: -1.6%

CN1CCN(S(=O)(=O)c2ccc3[nH]cc(C(=O)O)c(=O)c3c2)CC1
inhibition: -2.2% (inactive) | inhibition [1]: -22.7%

CCOC(=O)N1CCN(C(=O)c2cnc3n(c2=O)CCS3)CC1
inhibition: -0.4% (inactive) | inhibition [1]: 7.7%

COc1cccc(N(C(=O)c2ccn[nH]2)C2(C(=O)Nc3c(C)cccc3C)CCCCC2)c1
inhibition: 5.5% (inactive) | inhibition [1]: -8%

CCOC(=O)N1CCC(NC(=O)c2ccc3nc(N4CCOCC4)sc3c2)CC1
inhibition: -5.4% (inactive) | inhibition [1]: -36.9%

Cc1ccc(C)c(N2CCN(C(=O)CCCCn3c(=O)[nH]c4ccccc4c3=O)CC2)c1
inhibition: 71.2% (active) | inhibition [1]: 71.1%

O=C(CCn1c(=O)[nH]c2ccccc2c1=O)NCCCN1CCN(c2cccc(Cl)c2)CC1
inhibition: -4.8% (inactive) | inhibition [1]: -25.8%

COC(=O)c1ccc(NC(=O)CSc2nnc(Cc3cccn3C)n2-c2ccc(F)cc2)cc1
inhibition: 0.7% (inactive) | inhibition [1]: 2.8%

CC1CCCN(C(C(=O)Nc2ccc(C(C)C)cc2)c2ccc3c(c2)OCO3)C1 (stereo not drawn)
inhibition: -2.3% (inactive) | inhibition [1]: 0.9%

CCc1ccc(N2CC(C(=O)NC3=NCCS3)CC2=O)cc1 (stereo not drawn)
inhibition: -0.9% (inactive) | inhibition [1]: -2.9%

O=C(c1ccco1)N1CCN(C(=O)c2ccc(COc3ccc(F)cc3)o2)CC1
inhibition: 2.8% (inactive) | inhibition [1]: 8%

CC(=O)c1cc2c(cc1NC(=O)CN1CCCCCC1)OCO2
inhibition: -3.5% (inactive) | inhibition [1]: -12.2%

CCCOC(=O)c1cc2ccccc2oc1=O
inhibition: 3.4% (inactive) | inhibition [1]: 8.3%

COc1ccc(C2OC(=O)CC2C(=O)NC(C)C)cc1 (stereo not drawn)
inhibition: -1% (inactive) | inhibition [1]: -15.8%

CCOC(=O)CSC1=C(C#N)C(c2sccc2C)CC(=O)N1 (stereo not drawn)
inhibition: -0.9% (inactive) | inhibition [1]: -28.9%

Cn1c(COc2ccc(Cl)cc2)nc2ccccc2c1=O
inhibition: -6.8% (inactive) | inhibition [1]: -42.8%

CCOC(=O)CSc1nnc(NC(=O)c2cccc(S(=O)(=O)N3CCCCC3)c2)s1
inhibition: -0.3% (inactive) | inhibition [1]: 13%

O=C(Nc1ccncc1)c1cc2ccccc2o1
inhibition: 0% (inactive) | inhibition [1]: 2.6%

O=C(NCCc1ccccn1)c1ccc(COc2ccccc2)o1
inhibition: -0.4% (inactive) | inhibition [1]: -1.9%

Cc1ccc(NC2=NC(c3ccccc3)n3c(nc(C)cc3=O)N2)cc1 (stereo not drawn)
inhibition: -2.1% (inactive) | inhibition [1]: -6.2%

COc1cccc(OC)c1OCCN1CCN(C(=O)c2ccco2)CC1
inhibition: -1% (inactive) | inhibition [1]: 4.2%

CC1CCN(c2oc(-c3ccccc3F)nc2C#N)CC1
inhibition: 0.5% (inactive) | inhibition [1]: 3.2%

Cc1cccn2c(=O)c3cc(C(=O)NCc4ccccn4)n(C)c3nc12
inhibition: -3.5% (inactive) | inhibition [1]: -9.7%

CC(c1ccco1)N(C(=O)c1ccc(S(=O)(=O)N2CCCCC2)cc1)c1ccccn1 (stereo not drawn)
inhibition: -0.6% (inactive) | inhibition [1]: 4.5%

COc1ccccc1-c1cc(C(=O)NCCCn2ccnc2)no1
inhibition: 0.6% (inactive) | inhibition [1]: 11.9%

CCN(CC)S(=O)(=O)c1ccc2[nH]cc(C(=O)NCCc3ccccc3)c(=O)c2c1
inhibition: -0.1% (inactive) | inhibition [1]: -2.7%

COc1cc2cc(CN(CCN3CCCC3)C(=O)Nc3ccccc3Cl)c(=O)[nH]c2cc1OC
inhibition: -3.5% (inactive) | inhibition [1]: -20.1%

Cc1ccc(NC(=O)CSc2nnc(-c3cnccn3)n2Cc2ccco2)cc1C
inhibition: -0.7% (inactive) | inhibition [1]: -6.3%

Cc1ccc(CNC(=O)C2CCCN(S(C)(=O)=O)C2)cc1 (stereo not drawn)
inhibition: 0.6% (inactive) | inhibition [1]: 10%

COc1cc2[nH]c(=S)n(Cc3ccc(C)o3)c(=O)c2cc1OC
inhibition: 2% (inactive) | inhibition [1]: 9.8%

Cc1ccc(S(=O)(=O)NCC(=O)N(CC(=O)NC2CCCCC2)Cc2ccco2)cc1
inhibition: 1% (inactive) | inhibition [1]: 1.8%

O=C(O)c1cccc2c1C(=O)N(C1CCCCC1)C2
inhibition: 0% (inactive) | inhibition [1]: 21.1%

Cc1cc(=O)n2nc(N3CCCC3C(=O)NCCCN3CC(C)CC(C)C3)sc2n1 (stereo not drawn)
inhibition: 2.5% (inactive) | inhibition [1]: 17.6%

O=C(c1ccccc1)c1ccc2nc(N3CCCCC3)c3nncn3c2c1
inhibition: -1.8% (inactive) | inhibition [1]: -34.9%

Cc1ccc(C)c(N2CCN(C(=O)CCc3nc4ccccc4[nH]3)CC2)c1
inhibition: 5.3% (inactive) | inhibition [1]: 36.1%

COC(=O)c1ccc(NC(=O)C(C)N2C(=O)c3ccccc3C2=O)cc1 (stereo not drawn)
inhibition: -1.2% (inactive) | inhibition [1]: -12.9%

N#CCCn1cnc2ccccc21
inhibition: 2.1% (inactive) | inhibition [1]: 38.9%

COc1c(F)c(F)c(C(=O)O)c(Nc2ccccc2C)c1F
inhibition: -1.7% (inactive) | inhibition [1]: -14%

COc1ccc(C(=O)Nc2cccnc2)cc1C(=O)Nc1cccnc1
inhibition: 2.2% (inactive) | inhibition [1]: 2.6%

Cc1ccc(S(=O)(=O)N2C3C=CC(C3)C2C(=O)O)cc1 (stereo not drawn)
inhibition: -5.7% (inactive) | inhibition [1]: -28.5%

Cc1nc(NC(=O)CCC(=O)O)sc1C(=O)N(C)C
inhibition: -4.1% (inactive) | inhibition [1]: -15.4%

CCC(=O)c1ccc(OCC(O)CN2C(=O)NC(C)(C)C2=O)cc1 (stereo not drawn)
inhibition: -0.8% (inactive) | inhibition [1]: -2.7%

Cc1cc(C)c2c(n1)nn1c(N3CCOCC3)cc(C)nc21
inhibition: -1.1% (inactive) | inhibition [1]: 1.4%

O=C(Cn1nc(Cc2cccnc2)c2ccccc2c1=O)NCC1COc2ccccc2O1 (stereo not drawn)
inhibition: 5.9% (inactive) | inhibition [1]: 12.1%

CS(=O)(=O)N(Cc1nc2sc3c(c2c(=O)[nH]1)CCCC3)C1CCCCC1
inhibition: 0.3% (inactive) | inhibition [1]: -0.2%

Cc1cccc(N2CCN(Cc3c(C)n(C)n(-c4ccccc4)c3=O)CC2)c1C
inhibition: -0.1% (inactive) | inhibition [1]: -1.8%

CCOC(=O)c1cc(NC(=O)SCC(=O)O)c(C)nc1C
inhibition: -1.6% (inactive) | inhibition [1]: -14.7%

CCN(Cc1nc2ccccc2c(=O)[nH]1)Cc1cc(=O)oc2cc(C)c(C)cc12
inhibition: 4.2% (inactive) | inhibition [1]: 13.1%

CCOc1ccc(Cn2nnc(C(=O)Nc3ccc(OC)cc3OC)c2N)cc1
inhibition: -0.3% (inactive) | inhibition [1]: -4.3%

CCOc1ccc(CNC(=O)C2CCC(=O)N2C2CCCC2)cc1OC (stereo not drawn)
inhibition: 3.8% (inactive) | inhibition [1]: 11.6%

CCOc1ccc(OCC)c(NC(=O)C2CCN(S(=O)(=O)c3c(C)noc3C)CC2)c1
inhibition: -1.2% (inactive) | inhibition [1]: -15.6%

CNC(=O)NCCN1CCCC1=O
inhibition: 7.2% (inactive) | inhibition [1]: 22.5%

CC1CC(C)CN(CC(=O)Nc2ccc(S(N)(=O)=O)cc2)C1 (stereo not drawn)
inhibition: -0.3% (inactive) | inhibition [1]: -0.4%

C=CCn1c2ccccc2c2nnc(SC(CC)C(=O)Nc3nc(C)c(C(=O)OCC)s3)nc21 (stereo not drawn)
inhibition: 28.9% (inactive) | inhibition [1]: 48.3%

CCCn1c(C(O)c2ccc(OCC)cc2)nc2ccccc21 (stereo not drawn)
inhibition: -2.6% (inactive) | inhibition [1]: -8.7%

CCOc1ccccc1-n1c(SCC(=O)NCc2ccco2)nnc1-c1ccncc1
inhibition: -4.3% (inactive) | inhibition [1]: -22.1%

COc1ccc(S(=O)(=O)NC(CC(=O)NCc2ccccc2OC)c2ccco2)cc1 (stereo not drawn)
inhibition: -0.4% (inactive) | inhibition [1]: -11.3%

CCC1=C(C(=O)OC)C(c2cc(OC)ccc2OC)C(C#N)=C(N)O1 (stereo not drawn)
inhibition: -0.3% (inactive) | inhibition [1]: 1.1%

c1ccc(-c2cn3cccnc3n2)cc1
inhibition: -2.7% (inactive) | inhibition [1]: -34.3%

O=C(NC1=NCCS1)[C@H](Cc1ccccc1)N1C(=O)c2ccccc2C1=O
inhibition: -2% (inactive) | inhibition [1]: -7.9%

OCc1n[nH]c(CO)n1
inhibition: -8.3% (inactive) | inhibition [1]: -35.9%

C=CCSc1nnc(Cn2c(=O)sc3ccccc32)n1C
inhibition: 24.2% (inactive) | inhibition [1]: 43.3%

COc1ccc(S(=O)(=O)Nc2ccc(S(=O)(=O)N3CCCCC3)cc2)cc1OC
inhibition: -3.8% (inactive) | inhibition [1]: -10.7%

Cc1cc(NC(=O)CSc2nnc(-c3ccc(Cl)s3)o2)no1
inhibition: -5.9% (inactive) | inhibition [1]: -26.8%

COc1ccc(C2/C(=C(/O)c3ccc(OC(C)C)cc3)C(=O)C(=O)N2CCCN2CCOCC2)cc1 (stereo not drawn)
inhibition: 7.5% (inactive) | inhibition [1]: 17.8%

COc1ccccc1C(=O)n1nc(-c2ccccc2)nc1N
inhibition: -0.9% (inactive) | inhibition [1]: -0.5%

CCn1cc(C(=O)N2CC=C(c3ccccc3)CC2)c(=O)c2ccc(C)nc21
inhibition: 17.2% (inactive) | inhibition [1]: 30.6%

NC(=O)C1(N2CCCCC2)CCN(C(=O)c2ccc(C#Cc3ccccc3)o2)CC1
inhibition: 14.7% (inactive) | inhibition [1]: 41.9%
